Compounds without any hit were thinned out: in the full panel of roughly 83,000, 20% have a hit.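 Cell lines were cultured in 96-well plates, exposed to a single compound concentration, and assessed for percent growth 48 hours later.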 Activity calls are given as the source filed them. The calls were made as follows: active = growth percent below 10; inactive = the rest.
Columns and labels:
Test in all cases: NCI-60 one-dose screen, 48 h (100 = growth as untreated, 0 = no growth, -100 = all killed)
[1] = system: NCI-H23 lung; conditions: 10 µM unless noted
[2] = system: NCI-H226 lung; conditions: 10 µM unless noted
[3] = system: NCI-H322M lung; conditions: 10 µM unless noted
[4] = system: NCI-H460 lung; conditions: 10 µM unless noted
[5] = system: HOP-92 NSCLC; conditions: 10 µM
[6] = system: NCI-H522 lung; conditions: 10 µM
[7] = system: A549/ATCC NSCLC; conditions: 10 µM unless noted
[8] = system: 786-0 renal; conditions: 10 µM unless noted
[9] = system: COLO 205 colon; conditions: 10 µM unless noted

Measured: growth

CC1(C)CC(=O)C2=C(C1)Oc1nc(N)c(C#N)c(N)c1C2c1ccc(F)cc1 (stereo unspecified)
inactive: [1] 133% | [2] 106% | [3] 123% | [4] 117% | [5] 76.4% | [6] 146% | [7] 110% | [8] 94.2% | [9] 127%

Cc1cc2c(-c3nc4ccccc4n3C)c(O)c(O)cc2c(O)c1-c1c(C)cc2c(-c3nc4ccccc4n3C)c(O)c(O)cc2c1O
inactive: [1] 24.7% | [2] 68.1% | [3] 73% | [5] 52.1% | [6] 41.4% | [7] 26.7% | [8] 76%
active: [4] 7.3% | [9] 4.14%

COc1ccc(OC)c(Cn2cc3c(c2)-c2oncc2CC3)c1
inactive: [1] 28.8% | [2] 70.2% | [3] 26% | [4] 14.1% | [5] 59.8% | [6] 50.3% | [7] 43.3% | [8] 46% | [9] 35.8%

O=S(=O)(O)c1ccc2c(c1)Sc1cc(S(=O)(=O)O)ccc1O2
inactive: [1] 109% | [2] 118% | [3] 118% | [4] 118% | [5] 98.5% | [6] 107% | [7] 99.5% | [8] 108% | [9] 111%

O=C(/C=C/c1c[nH]c2ccccc12)c1cc2ccccc2o1
inactive: [1] 97.2% | [2] 100% | [3] 99.7% | [4] 107% | [5] 83.2% | [6] 79.8% | [7] 89.5% | [8] 86.6% | [9] 130%

COc1ccc2sc(-n3nc4nc5n(c(=O)c4c3N)-c3ccccc3Sc3ccccc3-5)nc2c1
inactive: [1] 79.2% | [2] 81.4% | [3] 75.4% | [4] 84.9% | [5] 74.1% | [6] 75.6% | [7] 68% | [8] 91.2% | [9] 64.7%

Cc1nc(NC(=S)Nc2ccc(F)cc2)sc1C(=O)NNC(=S)Nc1ccc(F)cc1
inactive: [1] 38% | [2] 60.7% | [3] 86.8% | [4] 70.2% | [5] 19.7% | [6] 33.9% | [7] 66.2% | [8] 18.9% | [9] 85.9%

CCOC(=O)NC1=NCC(C)(C)S1
inactive: [1] 102% | [2] 97.2% | [3] 101% | [4] 101% | [5] 111% | [6] 87.3% | [7] 100% | [8] 104% | [9] 117%

COc1ccc(/C=C(/C(=O)N2CCCCC2)c2cc(OC)c(OC)c(OC)c2)cc1
inactive: [1] 36.3% | [2] 94.8% | [3] 45.2% | [4] 11.6% | [5] 45.5% | [7] 34.9% | [8] 23.5%
active: [6] -24.2% | [9] -14.6%

COc1ccc(Cn2cc3c(c2-c2ccc(O)cc2)CCc2cnoc2-3)cc1
inactive: [1] 20.5% | [2] 24.1% | [3] 18.8% | [5] 93.1% | [6] 35.7% | [7] 32.3% | [8] 28.9%
active: [4] 1.39% | [9] -17.6%

Brc1ccc(-c2nc3ccccc3s2)cc1
inactive: [1] 92.4% | [2] 75.8% | [3] 92.7% | [4] 97.1% | [5] 97.7% | [6] 93.8% | [7] 106% | [8] 106% | [9] 106%

CCCOC(=O)c1c(C)n(C)c2scc[n+]12
inactive: [1] 29% | [2] 87.2% | [3] 51.2% | [4] 110% | [5] 30.1% | [6] 79.2% | [7] 62.9% | [8] 62.9% | [9] 84.9%

COc1ccc(Cn2cc3c(c2)-c2oncc2CC3)cc1OC
active: [4] 1.13% | [9] -18.2%
inactive: [1] 16.9% | [2] 31.4% | [3] 22.9% | [5] 84.4% | [6] 20.5% | [7] 25.9% | [8] 22%

CC(C)(C)C(=O)CCCCCCCC/C=C/CCCC(O)c1ccco1 (stereo unspecified)
inactive: [1] 102% | [2] 112% | [3] 95.5% | [4] 112% | [5] 79.1% | [6] 120% | [7] 108% | [8] 94.5% | [9] 124%

From PubChem BioAssay (NCI)
